Data as given in PubChem BioAssay AID694 (Emory University Molecular Libraries Screening Center, 2007).
Among all 1,300 compounds or so, about 25 (2%) were called active. The rule behind the calls is not given here. The sample as a whole holds a higher share of actives than the screen did.

Target: Estrogen receptor (Homo sapiens) (UniProt P03372)
Assay: ERα coactivator peptide binding inhibitors, primary screen, biochemical, LOPAC library, TR-FRET (AID 694);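 note: receptor was agonist-bound with estradiol present during the assay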
Details: TR-FRET ERalpha-coactivator peptide binding, stronger effect = higher value

Sequence of Estrogen receptor (Homo sapiens) (P03372 whole entry, looked up): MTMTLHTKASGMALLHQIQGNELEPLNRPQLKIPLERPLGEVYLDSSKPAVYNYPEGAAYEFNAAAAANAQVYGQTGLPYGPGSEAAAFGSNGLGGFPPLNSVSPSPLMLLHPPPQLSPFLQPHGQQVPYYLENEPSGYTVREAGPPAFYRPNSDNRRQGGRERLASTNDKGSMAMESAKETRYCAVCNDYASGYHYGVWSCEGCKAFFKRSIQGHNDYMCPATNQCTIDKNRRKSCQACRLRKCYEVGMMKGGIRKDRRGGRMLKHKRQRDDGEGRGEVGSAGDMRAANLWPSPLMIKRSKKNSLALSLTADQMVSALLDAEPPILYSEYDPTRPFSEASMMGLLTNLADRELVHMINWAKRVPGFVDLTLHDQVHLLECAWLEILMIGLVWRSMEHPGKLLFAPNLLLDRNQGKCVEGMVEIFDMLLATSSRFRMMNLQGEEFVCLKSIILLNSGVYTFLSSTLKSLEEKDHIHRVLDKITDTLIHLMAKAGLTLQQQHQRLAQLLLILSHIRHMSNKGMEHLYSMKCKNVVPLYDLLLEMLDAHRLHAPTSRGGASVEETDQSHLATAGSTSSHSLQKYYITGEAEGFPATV

Compound	inhibition (at 45 µM)	inhibition (inhibition, at 15 µM)
Oc1cc(O)cc(/C=C/c2ccc(O)c(O)c2)c1	70.5% (inactive)	32.3%
O=c1c(O)c(-c2cc(O)c(O)c(O)c2)oc2cc(O)cc(O)c12	84% [fluorescence artefact?] (active)	62.7%
C=Cc1c(C)c2cc3[nH]c(cc4nc(cc5nc(cc1[nH]2)C(C)=C5CCC(=O)O)C(CCC(=O)O)=C4C)c(C)c3C=C	93.6% [fluorescence artefact?] (active)	73.7%
NS(=O)(=O)c1cccc2c1c([N+](=O)[O-])cc1nc(O)c(O)nc12	-0.73% (inactive)	-5.25%
COc1ccc(/C=C/C(=O)Nc2ccccc2C(=O)O)cc1OC	3.42% (inactive)	4.38%
CN[C@H](CC(=O)O)C(=O)O	-0.69% (inactive)	-0.99%
N=C(N)SCCc1cccc(CCSC(=N)N)c1	-4.03% (inactive)	-3.18%
CC(=O)SCC[N+](C)(C)C	0.72% (inactive)	-4.29%
Cc1c(C)c2c(c(C)c1O)CCC(C)(CN1CCN(c3cc(N4CCCC4)nc(N4CCCC4)n3)CC1)O2 (configuration not stated)	-11.9% (inactive)	-0.19%
CC(C)C1C2CCC(C2)C1N (configuration not stated)	-15.6% (inactive)	-0.95%
CC(=O)O[C@H]1CC2(C)[C@@H](C[C@@H](O)[C@H]3[C@@]4(C)CC[C@@H](O)[C@@H](C)[C@@H]4CC[C@@]32C)C1=C(CCC=C(C)C)C(=O)O (some centres not stated)	80.4% (inactive)	14.2%
Nc1nc(SCc2ccc([N+](=O)[O-])cc2)c2ncn([C@@H]3O[C@H](CO)[C@H](O)C3O)c2n1 (some centres not stated)	-19.1% (inactive)	-4.91%
CC(C)[N+](C)(CCOC(=O)C1c2ccccc2Oc2ccccc21)C(C)C	7.96% (inactive)	8.56%
COc1ccccc1N1CCN(CCCNc2cc(=O)n(C)c(=O)n2C)CC1	4.48% (inactive)	2.87%
COc1ccccc1NC(=O)Nc1nc(-c2cccnc2)nc2ccccc12	7.9% (inactive)	4.04%
O=C(O)CCCCCC[C@H]1C(=O)NC(=O)N1CC[C@@H](O)C1CCCCC1	4.54% (inactive)	37.6%
N[C@@H](CC(=O)O)C(=O)O	-5.55% (inactive)	-8.89%
Nc1nc2c(nc(Br)n2C2OC3COP(=O)(O)O[C@@H]3C2O)c(=O)[nH]1 (some centres not stated)	-3.13% (inactive)	-2.06%
CC[C@@H](C)[C@H]1O[C@]2(CC[C@@H]1C)C[C@@H]1C[C@@H](C/C=C(\C)[C@@H](O[C@H]3C[C@H](OC)[C@@H](O[C@H]4C[C@H](OC)[C@@H](O)[C@H](C)O4)[C@H](C)O3)[C@@H](C)/C=C/C=C3\CO[C@@H]4[C@H](O)C(C)=C[C@@H](C(=O)O1)[C@]34O)O2	-0.86% (inactive)	3.41%
N#CC(=C(\N)Sc1ccccc1N)/C(C#N)=C(/N)Sc1ccccc1N	-6.45% (inactive)	-2.12%
CN1CCc2c(cc(O)c(O)c2Cl)C(c2cccc(Cl)c2)C1 (configuration not stated)	7.51% (inactive)	4.56%

Compound	inhibition (at 45 µM)	inhibition (inhibition, at 15 µM)
Cc1nc(N=Nc2cc(S(=O)(=O)O)c3cc([N+](=O)[O-])cc(S(=O)(=O)O)c3c2)c(COP(=O)(O)O)c(C=O)c1O	60.6% (inactive)	46.2%
Cc1cc(N)c2ccccc2[n+]1CCCCCCCCCC[n+]1c(C)cc(N)c2ccccc21	19.8% (inactive)	30.1%
Cc1cc(N)c2ccccc2[n+]1CCCCCCCCCCCCCC[n+]1c(C)cc(N)c2ccccc21	73.8% [fluorescence artefact?] (active)	65.9%
O=c1[nH]cnc2[nH]ncc12	-22.8% (inactive)	-0.71%
NC(=S)NCCCC(N)C(=O)O (configuration not stated)	-4.72% (inactive)	3.62%
NC[C@@H]1O[C@H](C23CC4CC(CC(C4)C2)C3)Cc2c1ccc(O)c2O	6.83% (inactive)	-1.93%
Cc1ccccc1CNc1ncnc2c1ncn2C1OC(CO)C(O)C1O (configuration not stated)	-2.05% (inactive)	-1.9%
Cc1scc2c1N(C(=O)CN1CCN(C)CC1)c1ccccc1NC2=O	-3.58% (inactive)	-4.27%
O=c1[nH]c2cc(C(F)(F)F)ccc2n1-c1cc(C(F)(F)F)ccc1O	2.02% (inactive)	1.4%
COc1ccc(CCNC[C@@H](O)c2ccc(O)cc2)cc1OC	1.27% (inactive)	1.3%
Nc1nc(Cl)nc2c1ncn2[C@@H]1O[C@H](COP(=O)(O)OP(=O)(O)OP(=O)(O)O)[C@H](O)C1O (some centres not stated)	-8.59% (inactive)	-0.94%
Cc1cnc(NC(=O)C2=C(O)c3ccccc3S(=O)(=O)N2C)s1	1.42% (inactive)	-3.85%
O=[N+]([O-])c1cccc2c(Br)[nH]nc12	-0.31% (inactive)	-5.48%
Cc1cccc(/C=C/c2ccccc2)n1	4.39% (inactive)	12.3%
NC(=NCCC[C@H](N)C(=O)O)NO	3.2% (inactive)	2.74%
C[C@@H](CN1CCC(Cc2ccccc2)CC1)[C@@H](O)c1ccc(O)cc1	-2% (inactive)	1.32%
O=S(=O)(c1cccc2c(I)cccc12)N1CCCNCC1	21.6% (inactive)	3.12%
O=C(O)Cc1ccc(O)c(O)c1	13.3% (inactive)	9.47%
CCCCC#Cc1nc(N)c2ncn([C@@H]3O[C@H](C(=O)NCC)[C@@H](O)[C@H]3O)c2n1	-0.57% (inactive)	5.8%
O=C1c2c(O)cc(O)cc2OC(c2ccc(O)c(O)c2)C1O (configuration not stated)	7.88% (inactive)	5.23%
Cc1c(CC(C)(C)C(=O)O)n(Cc2ccc(Cl)cc2)c2ccc(F)cc12	9.14% (inactive)	5.8%

Compound	inhibition (at 45 µM)	inhibition (inhibition, at 15 µM)
O=C(Nc1cccc(C(=O)Nc2ccc(S(=O)(=O)O)c3cc(S(=O)(=O)O)cc(S(=O)(=O)O)c23)c1)Nc1cccc(C(=O)Nc2ccc(S(=O)(=O)O)c3cc(S(=O)(=O)O)cc(S(=O)(=O)O)c23)c1	-3.86% (inactive)	-2.37%
CN(C)C(=O)/N=N/C(=O)N(C)C	-2.24% (inactive)	-4.27%
COC(=O)c1c(-c2cc(OC)c(OC)c(OC)c2)c2ccnc(OCc3ncccn3)c2c(=O)n1Cc1ccnc(C)c1	-0.01% (inactive)	7.82%
CC[N+](CC)(CC)CC(=O)Nc1c(C)cccc1C	-2.22% (inactive)	1.79%
N[C@@H](CCCC(=O)O)C(=O)O	-21.2% (active)	50.5%
O=C(O)c1cc([N+](=O)[O-])ccc1NCCCc1ccccc1	1.89% (inactive)	-3.54%
C[C@]12CCC(=O)C=C1CC[C@@H]1[C@@H]2[C@@H](O)C[C@@]2(C)[C@H]1CC[C@]2(O)C(=O)COC(=O)CCC(=O)O	0.81% (inactive)	1.7%
O=C(Cc1ccc(Cl)c(Cl)c1)OCCN1CCCC1	-23.1% (inactive)	-1.83%
CCOC(=O)c1cnc2c(cnn2CC)c1NN=C(C)C	1.01% (inactive)	-4.69%
COC(=O)[C@H](NC(=O)c1cc(-c2ccccc2)nc2ccccc12)c1ccccc1	1.85% (inactive)	2.38%
Cn1c(=O)c2c(nc(/C=C/c3cccc(Cl)c3)n2C)n(C)c1=O	0.97% (inactive)	-2.61%
Oc1ccc(-c2nc(-c3ccc(F)cc3)c(-c3ccncc3)[nH]2)cc1	-3.04% (inactive)	-1.6%
OC[C@H]1O[C@@H](n2cnc3c(NC4CCCCC4)ncnc32)[C@H](O)[C@@H]1O	-1.41% (inactive)	-1.34%
Nc1ncnc2c1nc(Sc1ccc(Cl)cc1)n2C1OC2COP(=O)(O)O[C@@H]2[C@@H]1O (some centres not stated)	2.25% (inactive)	-0.54%
CC(=O)NCCc1ccc(O)c(O)c1	-22% (inactive)	-4.7%
Cc1cc(NC(=O)Nc2ccc3c(ccn3C)c2)sn1	0.07% (inactive)	-2%
N#C/C(=C\c1c[nH]c2ccccc12)C(=O)c1ccc(O)c(O)c1	4.91% (inactive)	10.1%
OCC1O[C@H](O)C(Cl)C(O)C1O (some centres not stated)	2.62% (inactive)	2.64%
NC(N)=[N+]1CCc2ccccc2C1	-8.81% (inactive)	1.64%
C[N+](C)(C)CC=O	0.73% (inactive)	-1.9%
CCCCOC(=O)NS(=O)(=O)c1sc(CC(C)C)cc1-c1ccc(Cn2c(CC)nc3c(C)cc(C)nc32)cc1	8.38% (inactive)	2.57%

Compound	inhibition (at 45 µM)	inhibition (inhibition, at 15 µM)
NC(=NCc1ccc(Cl)c(Cl)c1)NC(=O)c1nc(Cl)c(N)nc1N	2.8% (inactive)	-1.44%
CC#C[C@]1(O)CC[C@H]2[C@@H]3CCC4=CC(=O)CCC4=C3[C@@H](c3ccc(N(C)C)cc3)C[C@@]21C	4.52% (inactive)	1.37%
N=c1c[n+](N2CCOCC2)[n-]o1	3.79% (inactive)	4.24%
CN1CCc2cc(Cl)c(O)cc2[C@@H](c2ccccc2)C1	1.68% (inactive)	0.35%
O=c1c(O)c(-c2ccc(O)c(O)c2)oc2cc(O)cc(O)c12	59.6% (inactive)	26.6%
O=S(=O)(O)C1CCNCC1	1.25% (inactive)	4.59%
CCNC(=O)C1OC(n2cnc3c(NCc4ccccc4)ncnc32)C(O)C1O (configuration not stated)	-1.65% (inactive)	1.9%
CNC(=O)Oc1ccc2c(c1)[C@]1(C)CCN(C)[C@@H]1N2C	-8.56% (active)	56.6%
C[C@@H](Oc1ccc(Oc2cnc3ccc(Cl)cc3n2)cc1)C(=O)O	-0.82% (inactive)	-2.92%
O=S(=O)(c1cccc2c(Cl)cccc12)N1CCCNCC1	-6.25% (inactive)	-1.24%
CCOC(=O)Nc1ccc(NCc2ccc(F)cc2)nc1N	-2.33% (inactive)	-0.39%
COc1cc(C(O)C(=O)O)ccc1O (configuration not stated)	-7.3% (inactive)	0.57%
[N-]=[N+]=Nc1ccc(C(=O)CSC[C@H](NC(=O)CC[C@H](N)C(=O)O)C(=O)NCC(=O)O)cc1	75.4% [fluorescence artefact?] (active)	74%
CSc1nc(N)c2ncn([C@@H]3O[C@H](COP(=O)(O)OP(=O)(O)O)[C@H](O)C3O)c2n1 (some centres not stated)	2.87% (inactive)	-1.28%
COc1cc2c(CCNC(C)=O)c[nH]c2cc1O	-5.77% (inactive)	-3%
NCC(O)C1CCCCCCC1 (configuration not stated)	-4.78% (inactive)	1.99%
O=c1[nH]c2cc(Cl)c(Cl)cc2[nH]c1=O	-4.07% (inactive)	3.65%
S=C(S)OC1CC2CC1C1CCCC21 (configuration not stated)	-5.42% (inactive)	6.45%
